# Experimental data published in PubChem BioAssay AID1775 (NMMLSC, 2009).
# The whole screen tested about 220,000 compounds, of which about 820 (0.37%) were called active. Shown is part of a subset that was picked to be rich in actives. Values without a mark were called inactive. Rule as the data show it: active = fluorescence above about 47; inactive = the rest.
# Assay: green autofluorescence of compounds with avidin beads – biophysical, 488/530 nm, flow cytometry, artefact control, profiling panel (AID 1775)
# Conditions: compound fluorescence 488/530 nm, at 10 µM, active compounds read high
row,Compound,fluorescence (KMESF)
1,CCNC(=O)COc1cc(C)c(Br)c(C)c1,9
2,CCCCc1nc2c(=O)[nH]c3ccccc3c2o1,26
3,CCCN(CCC)C(=S)Nc1cc(C(=O)OC)ccc1C(=O)OC,3
4,O=C(NC1CC1)c1ccc2c(c1)NC(=O)c1ccccc1S2,80 (active)
5,CSc1ccc(CN2C(=O)NC3(CCCCCC3)C2=O)cc1,50 (active)
6,CCOC(=O)c1cc2c(=O)[nH]c(C(Cl)(Cl)Cl)nc2o1,5
7,Cc1ccc(S(=O)(=O)/N=C(/NC(=S)Nc2c(C)n(C)n(-c3ccccc3)c2=O)c2ccccc2)cc1,53 (active)
8,CCOc1ccc2sc(NS(=O)(=O)c3ccc(N)cc3)nc2c1,4
9,CN(CC(=O)NC1CCCCC1)S(=O)(=O)c1ccc(Br)s1,32
10,CN(CCOc1ccccc1)Cc1nc2cc(Cl)ccc2c(=O)[nH]1,19
11,O=C1CS(=O)CN1c1ccc(Oc2ccccc2)cc1 (stereo not given),9
12,CC(=O)NCC(=O)N(Cc1ccco1)C1(C(=O)NC2CCCC2)CCCCC1,6
13,Cc1c(CN2CCCC(C(=O)c3cccc(Cl)c3)C2)c(=O)n(-c2ccccc2)n1C (stereo not given),67 (active)
14,Cc1cs/c(=N\N=C\c2ccc(O)cc2)n1Cc1ccco1,7
15,O=C(NCc1cccs1)c1ccc(Br)o1,12
16,Clc1ccc(C2CC(c3cccs3)n3ncnc3N2)cc1Cl (stereo not given),7
17,O=C(/C=C/c1ccco1)Nc1cccc(-c2nc3ccccc3[nH]2)c1,9
18,CN(C)c1ccc(/C=C/C(=O)c2ccc(C(C)(C)C)cc2)cc1[N+](=O)[O-],57 (active)
19,CC(C)(C)OC(=O)N/N=C/c1cn(-c2ccccc2)nc1-c1cccnc1,13
20,O=C(CN1C(=O)NC2(CCCCCC2)C1=O)NC1CC1,14
21,Cc1cccc(N2CC(C)Cn3c2nc2c3c(=O)n(CC(=O)OCc3ccccc3)c(=O)n2C)c1 (stereo not given),5
22,Fc1cccc(Cl)c1CSc1ccc(-c2ccco2)nn1,49 (active)
23,CCCCCCCCCCCCC(NC(C)=O)(C(=O)OCC)C(=O)OCC,6
24,CCOc1ccc(-c2nnc(-c3ccco3)o2)cc1,8
25,N=C(N)SCc1cccc2ccccc12,68 (active)

row,Compound,fluorescence (KMESF)
1,Cc1c(NC(=S)Nc2ccccc2)c(=O)n(-c2ccccc2)n1C,4
2,c1ccc2c(CSCc3nc4ccccc4[nH]3)cccc2c1,9
3,CC(=O)N(OCc1ccc(OC(C)C)c(Cl)c1)C(C)=O,8
4,COC(=O)c1ccccc1OCC(=O)N1CCN(c2ccc(Cl)cc2)CC1,189 (active)
5,CNC(=S)NNC(=O)c1oc2nc(-c3ccccc3)cc(-c3ccco3)c2c1N,7
6,COc1ccc(Nc2ncc(F)c(N3CCOCC3)n2)cc1,5
7,Cc1ccc(C(=O)COC(=O)CCN2C(=O)C3C4CC(C(Br)C4Br)C3C2=O)cc1 (stereo not given),14
8,O=C(COc1ccc(Cl)cc1)N1CCN(c2cccc(C(F)(F)F)c2)CC1,20
9,CCOC(=O)c1sc(NC(=O)CSc2n[nH]c(CC)n2)nc1C,15
10,CCCCN(Cc1ccccc1)C(=O)C1CCN(Cc2sccc2C)CC1,5
11,Cc1cccc(N2CCN(Cc3c(C)n(C)n(-c4ccccc4)c3=O)CC2)c1C,16
12,CC(C)COC(=O)n1c(=O)oc2ccc(S(=O)(=O)N3CCCCC3)cc21,7
13,CN(C)S(=O)(=O)Oc1ccccc1C(=O)Nc1ccccc1Cl,81 (active)
14,CCOC(=O)/C=C/CN(C(=O)OC(C)(C)C)S(=O)(=O)N1CC=CC1,9
15,Cc1nc2c(-c3ccc(F)cc3)c(C)nn2c(C)c1CCC(=O)NCc1ccco1,6
16,Cc1nnc(OCC(=O)NCCC2=CCCCC2)c2ccccc12,20
17,COc1cccc(-c2ccc(SCC(=O)N3CCN(c4ccccc4)CC3)nn2)c1,8
18,C=CC1C(OC2OC(CO)C(O)C(O)C2O)OC=C(C(=O)OC)C1CC1CC(=O)CC(CC(=O)CCc2ccc(O)cc2)O1 (stereo not given),8
19,O=C(CC12CC3CC(CC(C3)C1)C2)NCc1ccco1,11
20,Cc1nc2nc(SCC(=O)NCc3ccco3)nn2c(C)c1Cc1ccccc1,15
21,CCOC(=O)c1oc2c(CN3CCN(C)CC3)c(O)ccc2c(=O)c1-c1ccc(Br)cc1,189 (active)
22,O=C(COC(=O)Cn1cnc2ccccc2c1=O)NCC12CC3CC(CC(C3)C1)C2,5
23,CC(CNC(=O)c1ccc(Br)o1)NC(=O)c1ccc(Br)o1 (stereo not given),48 (active)
24,Cc1ccc(OCC(=O)Nc2nnc(-c3ccco3)s2)cc1,8
25,O=C(O)CCC(=O)N(Cc1cccs1)Cc1cccs1,74 (active)

row,Compound,fluorescence (KMESF)
1,CCOC(=O)CC(NC(=O)C1c2ccccc2Oc2ccccc21)c1ccc(C)cc1 (stereo not given),11
2,Cn1c(SCc2c(F)cccc2Cl)nnc1-c1cnccn1,1
3,O=C1NC2(CCCCCC2)C(=O)N1CCS(=O)(=O)Oc1ccccc1,12
4,CCN1CCN(Cc2c(O)ccc3c(=O)c(-c4ccc(OC)c(OC)c4)c(C(F)(F)F)oc23)CC1,16
5,CC(C)=CC(=O)Nc1nnc(-c2ccc(F)cc2)s1,71 (active)
6,CCOC(=O)c1nc(C)n(-c2ccc(Cl)cc2Cl)n1,8
7,Cc1ccc(S(=O)(=O)CC(=O)Nc2c(C)n(C)n(-c3ccccc3)c2=O)cc1,12
8,N/C(=N\OC(=O)CCn1cccc(C(F)(F)F)c1=O)c1ccc(OC(F)(F)F)cc1,8
9,O=C(CSc1ccccc1)Nc1ccc(C(=O)Nc2cccc(O)c2)cc1,15
10,COC(=O)c1c(C)oc(C)c1S(=O)(=O)NCc1ccc(Cl)cc1,6
11,CC1=CC(=C(C#N)c2nc3ccccc3s2)C=C(C)N1c1ccc(F)cc1F,9
12,O=C(CCC(=O)N1CCCC1)Nc1ccc([N+](=O)[O-])cc1,9
13,O=C1CC(Cc2ccc(Cl)cc2)C(=O)N1c1cc(Cl)ccn1 (stereo not given),3
14,O=C(c1ccc(F)cc1)N1CCC(n2nnc3ccccc32)CC1,34
15,Cc1ccc(CCCOC(=O)C[N+]2(C)CCCC2)cc1,6
16,FC(F)Oc1ccccc1C1CC(c2ccc(Br)s2)Nc2ncnn21 (stereo not given),72 (active)
17,COc1ccc(CCN2C(=O)N(c3ccc(OC)cc3)C(=O)C2CC(=O)Nc2ccc(OC)cc2)cc1 (stereo not given),6
18,Cc1ccc(S(=O)(=O)N(C)CC(=O)NC2CCCC2)cc1,10
19,CC(=O)NCC(=O)N1CCCC(C(=O)c2ccc3c4c(cccc24)CC3)C1 (stereo not given),80 (active)
20,O=C(Nc1ccccc1)c1cccnc1Nc1ccccc1,8
21,O=C(COc1ccc(Cl)cc1)NCCC1=CCCCC1,51 (active)
22,COc1ccc(Br)cc1C(=O)Nc1cccc(C)c1C,8
23,Cc1ccc2c(C)c(C(=O)N3CCC(N4CCC(C(=O)NC5CC5)CC4)CC3)oc2c1,8
24,COc1cccc(C(=O)N2CCCC(CCC(=O)NCc3ccc(F)c(F)c3)C2)c1 (stereo not given),8
25,CC(NC(=O)c1ccc(N2CCNCC2)c([N+](=O)[O-])c1)C12CC3CC(CC(C3)C1)C2 (stereo not given),9

row,Compound,fluorescence (KMESF)
1,CCOCN(C(=O)Cn1c(C(C)O)nc2ccccc21)c1c(C)cccc1CC (stereo not given),57 (active)
2,COc1ccc(/C(=N\O)c2nccc3cc(OC)c(OC)cc23)cc1OC,7
3,C=CCn1c(=S)sc2c(=O)[nH]c(C)nc21,3
4,O=C(NCCOc1ccccc1Cl)C(=O)Nc1ccccc1,2
5,CCC(C)(C)n1nnnc1C(c1cccs1)N1CCN(Cc2ccccc2)CC1 (stereo not given),5
6,CC(C)C(=O)Nc1c(O)c2ccccc2[nH]c1=O,10
7,CCn1ccnc1CN1CCCC(C(=O)c2ccc3c4c(cccc24)CC3)C1 (stereo not given),8
8,O=C(CSc1ccccc1F)NC1CCS(=O)(=O)C1 (stereo not given),9
9,COc1ccc(NC(=O)Cn2c(=O)n(Cc3ccco3)c(=O)c3ccccc32)cc1,36
10,OCCn1c(-c2ccccc2)csc1=Nc1ccccc1,3
11,N#Cc1ccc(N2Cc3ccccc3/C2=N/C(=O)Nc2ccc(Cl)cc2)cc1,15
12,Cc1ccc(NC(=O)Nc2nnc(-c3ccncc3)s2)cc1,6
13,O=C(NNS(=O)(=O)c1ccc(F)cc1)c1cnccn1,10
14,CN(CC(=O)NC1CCCCC1)S(=O)(=O)c1cccc2cccnc12,118 (active)
15,Cc1ccc(N/C=C/C(=O)c2ccccc2)cc1C,14
16,COc1cc2c(cc1OC)C(c1ccc(C)o1)CC(=O)N2 (stereo not given),22
17,Cc1cc(N2CCN(c3ccc(F)cc3)CC2)n2ncnc2n1,9
18,O=S(=O)(NCCc1csc(-c2ccccc2)n1)c1cccnc1,5
19,CCOc1ccc(S(=O)(=O)N/N=C(\C)c2ccc(Cl)c(Cl)c2Cl)cc1,7
20,Clc1ccc(C[n+]2cc(-c3ccccc3)n3c2CCC3)cc1,7
21,COc1cc(/C=C/C(=O)OCC(=O)N2CCOCC2)ccc1OCC#N,10
22,CCOC(=O)c1sc(NC(=O)c2ccncc2)nc1C,4
23,COC(=O)c1ccc(C2CC(=O)Nc3cc(OC)c(OC)cc32)cc1 (stereo not given),19
24,CCOc1ccc(Br)cc1CSC(=N)N,8
25,CC(C)CC(=O)N1CCC(O)(CS(=O)(=O)Cc2ccccc2)CC1,7
